Where “and” joins values, the source holds several entries; their conditions need not be identical. Equal values may be shown once. Screen size: about 410,000 compounds; about 18,000 (4.4%) were called active. Roughly 7% stayed inconclusive and do not appear here. No stated cut-off is given here; in the data, active means activity change below about -60%; inconclusive means no clear call, values can overlap the other calls; inactive means above about -39%. The full list was thinned out, with actives kept by preference. More than one record can exist for a structure, and the calls need not agree.
On the % scale 0 is the no-effect control and ±100 the full control effect.

The nature of this assay: qHTS Assay for inhibitors of the human cytomegalovirus (HCMV). As to conditions: HFF cells, HCMV-luciferase reporter, 72 h; at 57.5 µM; stronger effect = lower value. In a few lines:
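Cell-based, HFFs, 1000 cells/well, 16 h 37C; cpds in DMSO + HCMV-luc, MOI 1 PFU/cell; 72 h 37C; OneGlo luminescence after 5 min RT; norm. to buffer vs Salinomycin 10uM.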
(qHTS replaces the single test concentration by a dilution series.)
For the compound `C=C1CCN([C@H](C(=O)NCc2cc(OC)c(OC)c(OC)c2)C(C)C)S(=O)(=O)c2ccccc21`, the activity change, negative = inhibition was 9.82% (inactive).

For `COC(=O)c1ccc2c(c1)S(=O)(=O)NC2C` (centres undefined), the activity change, negative = inhibition is 24.6% (inactive).

On to `CC1(C)CN(CCc2ccccc2)C(=O)[C@H]1CC(=O)Nc1ccc(Br)cc1`, for which the activity change, negative = inhibition is 8.25% (inactive).

`CCCCCCOc1ccc(OC(=O)c2cccnc2)cc1`: the activity change, negative = inhibition is -79.3% (active).

Take `Cc1ccc(CNC(=O)c2c(O)nc3c(C)cccn3c2=O)cc1`: the activity change, negative = inhibition is 5.82% (inactive).

On to `CC1(C)CC(=O)C=C(c2ccc3ncccc3c2)C1`, for which the activity change, negative = inhibition was -83.3% (active).

Consider `Cc1ccc(N(CC(=O)NCc2ccc(Cl)cc2)S(=O)(=O)N(C)C)cc1`, for which the activity change, negative = inhibition is -16.9% (inactive).

On to `O=C(NCCCO)C(=O)Nc1c2c(nn1-c1ccccc1)CSC2`, for which the activity change, negative = inhibition was -2.71% (inactive).

`COc1ccc(NC(=O)c2ccc3nc(CCc4ccccc4)oc3c2)c(OC)c1`: the activity change, negative = inhibition was 15.1% (inactive).

Take `CCOC(=O)Cn1c(=O)n(-c2ccccc2OC)c2nc(-c3cccc(F)c3)nc(C(N)=O)c21`: the activity change, negative = inhibition was 1.14% (inactive).

Turning to `CC(=O)Nc1ccc(NC(=O)CCN2C(=O)C3CC=CCC3C2=O)cc1` (centres undefined), the activity change, negative = inhibition was 19.5% (inactive).

In the case of `COC(=O)c1ccccc1NC(=O)Cn1c(=O)n(-c2cccc(C(F)(F)F)c2)c(=O)c2c(C)c(C)sc21`, the activity change, negative = inhibition was -21.9% (inactive).

As for `Cc1ccc(-c2cnc(NCc3ccc(C(C)C)cc3)n2C)cc1`, the activity change, negative = inhibition is -37.1% (inactive).

On to `NC1(C#Cc2ccc(F)c(-c3noc4ccccc34)c2)CCCCC1`, for which the activity change, negative = inhibition is -18.5% (inactive).

Turning to `CN1C(=O)c2ccccc2Sc2ccc(NC(=O)Cc3ccc(Cl)cc3)cc21`, the activity change, negative = inhibition is -23.7% (inactive).

Consider `CCOc1ccc(CNC(=O)CCc2c(C)nn(-c3ccc(N4CCCCC4)nn3)c2C)cc1`, for which the activity change, negative = inhibition was 17.5% (inactive).

Regarding `O=C(NC1CC(=O)N(c2ccccc2)C1)c1ccco1` (centres undefined), the activity change, negative = inhibition is 43.8% (inactive).

On to `Cc1ccc(C)c(S(=O)(=O)n2nc(C)c(S(=O)(=O)N3CCC(C)CC3)c2C)c1`, for which the activity change, negative = inhibition was -3.95% (inactive).

In the case of `CCc1ccc2c(c1)NC(=O)C2(C)Cc1ccc(OC(F)(F)F)cc1` (centres undefined), the activity change, negative = inhibition was -75.3% (active).

As for `CC(C)(C)OC(=O)N1CCC(c2c(C(=O)NCc3ccccn3)cnn2-c2ccc(F)cc2)CC1`, the activity change, negative = inhibition is 14.7% (inactive).

Consider `Cc1ccsc1C(=O)NNC(=O)COc1ccc(Br)cc1`, for which the activity change, negative = inhibition is -16.1% (inactive).

As for `Cc1ccc2oc3c(c(=O)c2c1)C(c1ccc([N+](=O)[O-])cc1)N(CCCN1CCOCC1)C3=O` (centres undefined), the activity change, negative = inhibition is 40.9% (inactive).

Take `O=C(Nc1ccc(-c2nc3cc(NC(=O)c4ccccc4Cl)ccc3o2)cc1)c1ccccc1Cl`: the activity change, negative = inhibition is -35.6% (inactive).

Take `CN(c1ccccc1)S(=O)(=O)c1ccc(C(=O)N2CCN(c3ccccc3Cl)CC2)cc1`: the activity change, negative = inhibition was -25.5% (inactive).

Turning to `COc1ccc(NC(=O)c2ccco2)cc1NC(=O)COc1ccc(C)c(C)c1`, the activity change, negative = inhibition is 23.1% (inactive).

`CCCC(=O)Nc1ccc(NC(=O)c2sc3ccccc3c2Cl)cc1`: the activity change, negative = inhibition is 0.957% (inactive).

For the compound `O=C(NCc1ccco1)/C(=C\c1cccc([N+](=O)[O-])c1)NC(=O)c1ccco1`, the activity change, negative = inhibition is -72% (active).

Regarding `COc1cccc(CNC(=O)CCc2nc(-c3ccc(C)cc3)no2)c1`, the activity change, negative = inhibition is 9.74% (inactive).

As for `CC1=C(C(=O)Nc2ccccc2Cl)C(c2cccs2)n2ncnc2N1` (centres undefined), the activity change, negative = inhibition is -15.8% (inactive).

Turning to `CCOC(=O)C1CCN(c2ncnc3c2c(-c2ccccc2)cn3-c2ccc(C)cc2)CC1`, the activity change, negative = inhibition was -37.8% (inactive).

For `COc1ccc(CNC(=O)C(C)n2nc(C)c3c(C)n(-c4ccccc4)nc3c2=O)c(OC)c1` (centres undefined), the activity change, negative = inhibition was -15.4% (inactive) and -69.2% (active).

As to `CCOc1ccc(OCC)c(NS(=O)(=O)c2ccc3[nH]c(=O)ccc3c2)c1`, the activity change, negative = inhibition is 17.6% (inactive).

In the case of `CCOc1ccc(-n2cnc3c(=O)[nH]c(N)nc32)cc1`, the activity change, negative = inhibition was 29.7% (inactive).

Turning to `O=C(OCc1cc(=O)n2nc(C3CC3)sc2n1)c1ccccc1Cl`, the activity change, negative = inhibition was -5.87% (inactive).

On to `COc1ccc(CN2C(=O)C(NC(=O)c3cccc(C)c3)(C(F)(F)F)N=C2c2ccccc2)cc1` (centres undefined), for which the activity change, negative = inhibition was -8.44% (inactive).

For `O=C(Oc1ccc(-c2nnco2)cc1)c1ccc(F)c(S(=O)(=O)N2CCOCC2)c1`, the activity change, negative = inhibition is 34.8% (inactive).

As to `CN(O)C(=S)c1ccccc1`, the activity change, negative = inhibition was -97.9% (active).

Turning to `O=C(NCc1ccccc1Cl)C1=Cc2cc(Br)ccc2OC1`, the activity change, negative = inhibition was -3.65% (inactive).

For the compound `CCc1ccc(CN(Cc2ccco2)C(=O)c2ccccc2Cl)cc1`, the activity change, negative = inhibition was 33.9% (inactive).

Turning to `CC1Cc2cc(S(=O)(=O)CCC(=O)NCc3ccc(Cl)cc3)ccc2N1C(=O)C1CC1` (centres undefined), the activity change, negative = inhibition was 4.59% (inactive).

As for `Cn1nnnc1SCC(=O)Nc1sccc1C(N)=O`, the activity change, negative = inhibition was 3.24% (inactive).

`CCCCS(=O)(=O)c1oc(-c2cccs2)nc1S(=O)(=O)c1ccccc1`: the activity change, negative = inhibition is -108% (active).

In the case of `O=C(CN1CCN(c2ccc(Cl)cc2)CC1)c1ccccc1`, the activity change, negative = inhibition is -68.8% (active).

Take `CCOC(=O)c1oc2c(CN3CCN(C)CC3)c(O)ccc2c(=O)c1-c1ccc(Br)cc1`: the activity change, negative = inhibition is -37.4% (inactive).

Values taken from PubChem BioAssay AID1259415 (National Center for Advancing Translational Sciences (NCATS), 2018).
